# Sampled rows, rich in hits. Any-hit rate of the full collection: about 4.3%.
# esBAF inh: SWI/SNF esBAF complex inhibition. hit rate 2% among 350,000. mouse ES cells, Bmi1-luciferase knock-in reporter, 24 h; 100% = twice the neutral-well signal. reporter increase, % at 12.5 µM; in the data active means activation above about 40%; inconclusive means no clear call, values can overlap the other calls;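 further: 0% = median of the plate's neutral control wells and 100% = double that signal; a rise in the Bmi1 reporter signal indicates esBAF inhibition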
# MITF act: increases MITF-driven TRPM1 promoter luciferase signal; SK-MEL-5 TRPM1-promoter luciferase, 24 h; % of positive control, neutral wells = 0; AID 588334; activation, % at 12.5 µM; hit rate 0.75% among 300,000;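 active means mean activation of at least 80% with every replicate also reaching 80%; inconclusive means mean reaches 80% but some replicate falls short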;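 further: 0% = neutral control wells and 100% = parthenolide positive control wells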
# SMARCA2 act: increases SMARCA2 function in MMTV reporter cells. activation, % at 9.1 µM. AID 652017. hit rate 1% among 370,000. MG213 cells, MMTV-luciferase reporter, dexamethasone, overnight; in the data active means activation above about 7.8%;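 further: 0% = vehicle wells and 100% = reference activator wells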
# HSF1 activator: increases HSF-1 driven luciferase reporter signal; hit rate 1.7% among 300,000; activation, % at 9 µM; NIH3T3-HGL HSF-1 luciferase reporter, MG132, 8 h; 100% = twice DMSO control signal; AID 504408;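 active means mean replicate activation of at least 50% with a set share of replicates each reaching 50%; inconclusive means only one of those two conditions met; inactive means mean below 50% and too few replicates reaching it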;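 further: 0% = median of the neutral control wells and 100% = twice that signal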
# Wnt act: activators of Wnt/beta-catenin signaling; Wnt/beta-catenin reporter cell assay, activator, plate reader; activation, % at 9.35 µM; hit rate 1.2% among 300,000; AID 743398; in the data active means activation above about 30%, passing the limit was not always enough; inconclusive means no clear call, values can overlap the other calls;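 further: 0% = neutral control wells and 100% = positive control wells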
# HSF1 inh: HSF1 inhibition; NIH3T3-HGL HSE-luciferase, MG132-induced, luminescence 8 h; stronger effect = lower value; activity change, negative = inhibition, % at 7.5 µM (by protocol); hit rate 0.77% among 300,000; AID 2098;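 active means more than half of replicate wells show activity change below -50%, luminescence cut by over half; inconclusive means some wells, but at most half, below -50%; inactive means no replicate well below -50%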;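 further: luciferase reports HSF-1 transcriptional activity via heat shock element; 0% = median of DMSO wells and -100% = zero luminescence signal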
# * = called active by the depositor; ? = inconclusive; . = no result shown.
SMILES,esBAF inh,MITF act,SMARCA2 act,HSF1 activator,Wnt act,HSF1 inh
COc1ccc(-c2c(C)nc3c(-c4ccsc4)cnn3c2N)cc1,10.0,94.1*,6.2,-21.2,28.7,-18.6
Cc1ccc(C2=NN(C(=O)CCl)C(c3cccs3)C2)o1 (stereo unspecified),.,-73.5,-10.8,58.4*,-1.6,31.0
Nc1cc(Nc2ccc(Br)cc2)nc(N)n1,.,?,2.6,-9.0,38.7*,-5.5
CCC(=O)Nc1ccc2c(c1)OC[C@H](C)N(C(=O)Cc1ccccn1)C[C@H](C)[C@H](OC)CN(C)C2=O,4.3,.,.,.,.,.
C=CS(=O)(=O)c1ccc(Oc2ccc(S(=O)(=O)C=C)cc2)cc1,.,-89.3,-11.7,-92.3,-11.9,-92.9*
Fc1cccc(-c2cc3nc4c(c(N5CCC6(CC5)OCCO6)n3n2)CCCC4)c1,52.0*,44.9,3.0,-5.1,.,-4.9
O=[N+]([O-])c1ccc(/C=[N+](\[O-])[C@@H]2CCCC[C@@H]2/[N+]([O-])=C/c2ccc([N+](=O)[O-])o2)o1,-47.5,-82.1,2.0,70.7*,22.1,50.0
CCOc1ccc(NC(=O)C2CCCN(c3cnccn3)C2)cc1 (stereo unspecified),-1.4,16.3,-0.1,-4.2,0.1,22.1
CC(C)NC(=O)N(C)C[C@@H]1Oc2ccc(NC(=O)Nc3ccccc3)cc2CC(=O)N([C@@H](C)CO)C[C@@H]1C,2.4,.,.,.,.,.
C[C@H]1CN([C@@H](C)CO)C(=O)c2cc(-c3ccc(C#N)cc3)cnc2O[C@H]1CN(C)C(=O)Nc1ccc(C(F)(F)F)cc1,-5.5,.,.,.,.,.
Cc1cccc(OCc2nc3ccccc3c(=O)n2N)c1,59.3*,67.0,-0.2,19.2,24.9,8.6
O=[N+]([O-])c1ccc(-n2nnnc2-c2ccccc2)c([N+](=O)[O-])c1,.,-97.3,-8.8,231.0*,-9.7,243.8
COc1ccc(-c2noc(CCN3C(=O)c4ccccc4C3=O)n2)cc1OC,13.2,.,1.9,87.5*,.,42.5
O=Nc1c(O)c2ccccc2c2ccccc12,-62.1,-96.3,-8.2,-14.3,-10.0,-11.8
C[C@H](CO)N1C[C@H](C)[C@H](CN(C)Cc2ccccc2)Oc2ccc(NS(=O)(=O)c3ccc(Cl)cc3)cc2C1=O,4.0,.,.,.,.,.
O=C(C[C@@H]1CC[C@@H]2[C@H](COC[C@H](O)CN2C(=O)c2ccc(F)cc2)O1)NCc1cccc(F)c1,0.0,.,.,.,.,.
CCNC(=O)C[C@@H]1CC[C@@H]2[C@@H](COc3ccc(NC(=O)C4CCOCC4)cc3C(=O)N2C)O1,0.9,.,.,.,.,.
O=C(Nc1nc2c(F)cc(F)cc2s1)c1ccc([N+](=O)[O-])o1,56.5*,.,-0.2,36.8,2.6,9.6
Cc1ccccc1/C(N)=N/OC(=O)c1ccc(F)cc1,48.5*,27.6,1.8,57.8*,7.7,27.0
Cc1ccc(S(=O)(=O)Cc2nc3ccccc3c(=O)[nH]2)cc1,6.3,-10.8,1.6,8.1,.,4.7
Cc1ccc2oc(C(=O)N3CCC(O)(c4cccc(C(F)(F)F)c4)CC3)c(C)c2c1,17.3,13.5,0.4,75.4*,5.3,40.9
CC(C)C(=O)Nc1ccc(NC(=O)c2ccc([N+](=O)[O-])cc2Cl)cc1,-4.9,-6.4,3.1,0.9,-3.0,0.0
O=C(Nc1ccc(SC(F)F)cc1)c1ccc2nccnc2c1,122.2*,46.2,-2.0,22.4,.,-2.7
COc1cc(NC(=S)NC(C)(C)C)c(OC)cc1Cl,.,2.7,-3.4,63.4*,1.8,32.4
O=[N+]([O-])c1ccc(Cl)c(S(=O)(=O)Nc2cccc(-c3ccc(N4CCOCC4)nn3)c2)c1,31.6,86.4*,1.7,36.5,9.5,22.6
SMILES,esBAF inh,MITF act,SMARCA2 act,HSF1 activator,Wnt act,HSF1 inh
CCOc1ccc(NC(=O)c2ccccc2O)cc1,26.3,82.1*,4.8,101.8*,.,58.8
O=C(C[C@H]1CC[C@H]2[C@@H](COC[C@@H](O)CN2C(=O)Nc2ccccc2)O1)NC1Cc2ccccc2C1,3.9,.,.,.,.,.
Cc1cc(C)nc(/N=C(\N)Nc2ccc3c(c2)OCCO3)n1,.,-3.9,-1.0,-59.6,2.3,-54.5*
COc1cc(NC(=O)CN(C)S(=O)(=O)c2ccc3c(c2)CC(C)N3C(C)=O)cc(OC)c1 (stereo unspecified),-15.1,-12.7,-0.8,-88.5,1.4,-84.5*
CN(C)C(=O)c1cccc(-c2ccc3c(c2)[C@@H]2[C@@H](CCN2C(=O)C2CCOCC2)[C@H](CO)N3)c1,-5.1,.,.,.,.,.
Cc1noc(C)c1NC(=O)N1C[C@@H](O)COC[C@H]2O[C@@H](CC(=O)NCC3CC3)CC[C@@H]21,-3.3,.,.,.,.,.
